Consider 40 compounds from PubChem BioAssay (NCATS).

Each structure is given as a SMILES string. Values joined by “and” are separate entries in the source; they are usually repeats but may differ in a detail not shown here. Equal entries are not always repeated. Records with an inconclusive call do not appear. Unmarked numbers belong to inactive results. Active and inactive are the calls of the source. The call rests on the fitted dose curve; in most records, active means well fitted activation curve with a large enough effect; inconclusive means small, poorly fitted or top-dose-only effect; inactive means no such curve, though single readings can be large or run the other way.
Potency means the concentration at half of the fitted maximal effect.

The target in the test is Cellular tumor antigen p53 (Homo sapiens) (UniProt P04637). Description: Primary qHTS for small molecule compounds that upregulate eGFP-tagged delta133p53alpha (in N-terminal) cells. (AID 2060322). Further: nearly all actives have a fitted effect of over 75% in size.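 On activation: cells pre-induced with doxycycline then dosed without doxycycline; series mostly up to about 56 µM; 0% = DMSO vehicle and 100% = reference activator.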 The settings on record: NCI-H358 eGFP-delta133p53alpha fluorescence, 24 h; activation: stronger effect = higher value. The procedure, abridged: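 NCI-H358 cells pre-induced 24 h with 10 ng/ml doxycycline for eGFP-delta133p53alpha, plated dox-free and exposed 24 h at 37C to titrated compounds. Fixed, Hoechst-stained; gated GFP peak intensity by laser scanning cytometry, normalized to DMSO (0%) and 57.5 uM 5-azacytidine (100%).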
Chain of Cellular tumor antigen p53 (Homo sapiens) (P04637 whole entry, looked up): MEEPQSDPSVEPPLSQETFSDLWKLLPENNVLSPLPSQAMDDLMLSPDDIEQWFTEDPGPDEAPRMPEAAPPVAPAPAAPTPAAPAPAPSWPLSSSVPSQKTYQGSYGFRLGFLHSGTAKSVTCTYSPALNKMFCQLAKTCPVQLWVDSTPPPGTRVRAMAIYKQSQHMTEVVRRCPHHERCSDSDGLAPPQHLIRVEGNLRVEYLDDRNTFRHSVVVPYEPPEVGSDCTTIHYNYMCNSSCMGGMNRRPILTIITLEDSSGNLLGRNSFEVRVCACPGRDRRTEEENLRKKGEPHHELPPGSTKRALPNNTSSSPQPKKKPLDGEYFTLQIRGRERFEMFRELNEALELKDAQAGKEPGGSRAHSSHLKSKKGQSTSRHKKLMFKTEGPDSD
(In general: In qHTS, concentration-response curves come from the screen itself.)
`CNCC[C@@H](Oc1ccccc1C)c1ccccc1`: the activation is -17.6%.

With `NC(=S)N/N=C/c1cccnc1`, the activation was 0.565%.

Regarding `CC(C)C(=O)Nc1cccc(C2CN3CCSC3=N2)c1` (stereo not given), the activation is 6.69%.

Consider `COC(=O)C1=C(C)NC(C)=C(C(=O)OCC(C)=O)C1c1ccccc1[N+](=O)[O-]` (stereo not given), for which the activation was 1.69%.

Consider `OCc1ccccn1`, for which the activation is 8.37%.

For `Nc1ccc(S(=O)(=O)NCc2ccccc2)cc1`, the activation was -10%.

For the compound `CCCSS/C(CCO)=C(\C)N(C=O)Cc1cnc(C)nc1N`, the Potency was 30.9 µM (active).

As for `CC(=O)Oc1ccc(C2(c3ccc(OC(C)=O)cc3)C(=O)Nc3ccccc32)cc1`, the activation was -31.1%.

With `CC(C)(C)NCC(O)COc1cccc2c1CCC(=O)N2` (stereo not given), the activation is 28.5%.

Take `OCc1cccnc1`: the activation was -5.02%.

Take `OC[C@H]1O[C@@H](n2cnc3c2NC=NC[C@@H]3O)C[C@H]1O`: the activation is -21%.

Regarding `O=C1C(O)=C(O)C(=O)C(O)=C1O`, the activation is -14.1%.

Turning to `CC1=C(C/C=C(\C)CCC[C@H](C)CCC[C@H](C)CCCC(C)C)C(=O)c2ccccc2C1=O`, the activation was 18.6%.

On to `CCCCCCCCCCCCCCCCCC(=O)O`, for which the activation is 24.3%.

In the case of `NS(=O)(=O)c1cc(C(=O)O)cc(N2CCCC2)c1Oc1ccccc1`, the activation was -9.6%.

With `Cc1cccc(C)c1NC(=O)c1ccccc1C(=O)O`, the activation was 28.5%.

Take `COc1ccc(C(C)=O)c(O)c1`: the activation was 14.5%.

Regarding `c1ccc(CNCCNCc2ccccc2)cc1`, the activation is 2.51%.

In the case of `CCN(C)C(=O)Oc1cccc([C@H](C)N(C)C)c1`, the activation was 6.21% and 13.7%.

Regarding `CCCCCCCCCCCCCCCCN`, the activation is -20.1%.

In the case of `O=c1[nH]c(=O)n([C@H]2C[C@@H](O)[C@@H](CO)O2)cc1C=CBr`, the activation is 11.1%.

Consider `Cn1cc(C=CC(=O)c2cccc(F)c2)cc1C=CC(=O)NO`, for which the Potency is 38.5 µM (active).

In the case of `CC1(C)O[C@@H]2C[C@H]3[C@@H]4CCC5=CC(=O)CC[C@]5(C)[C@@]4(F)[C@@H](O)C[C@]3(C)[C@]2(C(=O)CCl)O1`, the activation was -1.67%.

As for `O=C(Oc1ccccc1C(=O)O)c1ccccc1O`, the activation was -5.02%.

As to `Cc1ccccc1N1CCN(CCc2nnc3n2CCCC3)CC1`, the activation is -10.7%.

Regarding `COc1cc(NC(C)CCCN)c2ncccc2c1` (stereo not given), the Potency is 24.6 µM (active).

In the case of `Oc1cccc2[nH]ccc12`, the activation was -5.08%.

In the case of `CC(C)=CCCC(C)=CCCC(C)=CCSc1ccccc1C(=O)O`, the activation was 4.74%.

For the compound `CN1CC[C@H](c2c(O)cc(O)c3c(=O)cc(-c4ccccc4Cl)oc23)[C@H](O)C1`, the Potency was 0.11 µM (active).

In the case of `C[C@@H](O)[C@H]1C(=O)N2C(C(=O)O)=C([C@H]3CCCO3)S[C@H]12`, the activation is -8.47%.

With `O=C(O)c1ccccc1S`, the activation is 19.8%.

Take `CNCCc1ccccn1`: the activation is 5.02%.

Take `O=C1OC(CN2CCOCC2)CN1/N=C/c1ccc([N+](=O)[O-])o1` (stereo not given): the activation was 5.02%.

With `c1ccc(CCNc2nc(-c3ccccc3)cs2)cc1`, the activation was 20.1%.

For `CO[C@@]1(NC(=O)CSC[C@@H](N)C(=O)O)C(=O)N2C(C(=O)O)=C(CSc3nnnn3C)CS[C@@H]21`, the activation is 13.4%.

Turning to `CC(C)C[C@@H]1[C@H](c2ccccc2)OC(=O)N1CCCN1CCCCCC1`, the activation was 1.67%.

Regarding `CO/N=C(\C(=O)O)c1csc(NC(=O)CCl)n1`, the activation is -17.5%.

For `CC(=O)Nc1ncc([N+](=O)[O-])s1`, the activation is -1.69%.

Regarding `COc1ccccc1OCC(O)CO` (stereo not given), the activation was -10.9%.

`C[C@]12CCC(=O)C=C1[C@@H]1CC1[C@H]1[C@H]3[C@@H]4C[C@H]4[C@@]4(CCC(=O)O4)[C@@]3(C)CC[C@H]12` (stereo not given in full): the activation was 8.34%.
